Screens from PubChem.
Sampled rows, rich in hits. Any-hit rate of the full collection: about 17%.
ClpP mod: qHTS Assay for Activators of ClpP; ATP-dependent Clp protease proteolytic subunit (Bacillus subtilis (strain 168)), P80244; purified B. subtilis ClpP, FRET peptide cleavage, 20 min; Potency, µM (doses to about 57.5 µM); actives 1.9% (n = 340,000); active = well fitted falling curve with a large enough effect; inconclusive = small, poorly fitted or top-dose-only effect; inactive = no such curve, though single readings can be large or run the other way; also: the source files actives as falling curves though it sought activators and does not explain the sign; nearly all actives have a fitted effect of over 65% in size
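Purified B. subtilis ClpP, 10 microg/mL final in Tris/HCl pH8 with KCl, BSA, glycerol and Tween-20, cleaved an Abz/nitrotyrosine-quenched decapeptide. Fluorescence (ex 320, em 430) was read at 0 and 20 min at room temperature. Delta was normalized to 5.8 microM ADEP and DMSO/no-enzyme controls.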
DT40 TDP1 CPT: qHTS for Inhibitors of human tyrosyl-DNA phosphodiesterase 1 (TDP1): qHTS in cells in presence of CPT. actives 12% (n = 420,000). Potency, µM (highest dose often 46.2 µM), hits mostly inhibitors. AID 686979, 2013. chicken DT40 Tdp1-/-;hTDP1 cells + 20 nM CPT, ATP luminescence, 48 h; also: nearly all actives have a fitted effect of over 55% in size
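Chicken DT40 Tdp1-/- cells complemented with human TDP1, 400 cells/well, exposed to compounds plus 20 nM camptothecin for at least 48 h at 37 C; viability read as ATP content by CellTiter-Glo luminescence.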
TDP1 cell noCPT: qHTS for Inhibitors of human tyrosyl-DNA phosphodiesterase 1 (TDP1): qHTS in cells in absence of CPT; AID 686978, 2013; DT40 Tdp1-/- hTDP1 cells, no CPT, ATP luminescence, 48 h; actives 15% (n = 420,000); Potency, µM (series often up to 46.2 µM), usual class: inhibitors; also: nearly all actives have a fitted effect of over 55% in size
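DT40 Tdp1-/-;hTDP1 cells, no CPT (DMSO vehicle only), 400 cells/well; compounds pin-transferred; ≥48 hr, 37 °C; CellTiter-Glo 30 min RT dark, luminescence read.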
TDP1 block: qHTS Assay for Inhibitors of Tyrosyl-DNA Phosphodiesterase (TDP1); actives 0.28% (n = 350,000); recombinant TDP1, AlphaScreen DNA substrate cleavage; AID 485290, 2010; Potency, µM (series often up to 130 µM), usual class: inhibitors; Tyrosyl-DNA phosphodiesterase 1 (Homo sapiens), Q9NUW8; also: nearly all actives have a fitted effect of over 40% in size
Target sequence (Q9NUW8 whole entry, looked up): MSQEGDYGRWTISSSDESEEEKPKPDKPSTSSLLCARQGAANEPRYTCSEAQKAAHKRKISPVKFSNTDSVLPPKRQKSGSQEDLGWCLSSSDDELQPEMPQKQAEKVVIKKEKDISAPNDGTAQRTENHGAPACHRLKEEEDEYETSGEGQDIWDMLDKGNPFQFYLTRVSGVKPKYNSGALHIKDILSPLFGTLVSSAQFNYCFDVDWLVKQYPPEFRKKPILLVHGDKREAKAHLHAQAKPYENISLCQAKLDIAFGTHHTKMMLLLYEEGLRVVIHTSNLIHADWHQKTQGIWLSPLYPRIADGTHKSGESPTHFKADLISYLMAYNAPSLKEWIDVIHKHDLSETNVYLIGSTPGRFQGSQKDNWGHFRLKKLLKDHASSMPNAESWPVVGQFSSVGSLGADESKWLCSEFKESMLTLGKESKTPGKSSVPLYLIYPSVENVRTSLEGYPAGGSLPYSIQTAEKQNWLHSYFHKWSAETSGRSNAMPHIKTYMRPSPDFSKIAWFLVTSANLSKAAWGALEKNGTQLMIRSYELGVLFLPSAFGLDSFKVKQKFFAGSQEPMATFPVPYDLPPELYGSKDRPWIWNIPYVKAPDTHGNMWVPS
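Compounds were preincubated with Tdp1 (1 nM final) for 15 min at room temperature before substrate (15 nM final) started a 5 min reaction; beads (10 ug/ml final) were then added for 10 min before AlphaScreen detection.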
Each line names hits and unclear results; the compound was inactive in the other large screens. Unless noted, calls follow the shape of the dose curve; as a rule, active = well fitted curve in the direction sought with a large enough effect; inconclusive = small, poorly fitted or top-dose-only effect, or another doubt; inactive = no such curve, though single readings can be large; an effect the other way counts as inactive or inconclusive.

Cc1nc2ccccn2c1C(=O)N/N=C/c1cc(C)n(-c2ccc(Cl)cc2)c1C	DT40 TDP1 CPT 16.4µM, TDP1 cell noCPT 14.6µM
Cc1ccc(-n2nc(C)c3c2C(Br)C(C)(C)CC3=O)nc1 (centres undefined)	DT40 TDP1 CPT inconclusive (no result: TDP1 block)
COc1ccc(NC(=O)CS(=O)CC(=O)Nc2cccnc2)cc1 (centres undefined)	none (no result: ClpP mod, TDP1 block)
O=S(=O)(c1ccc(NC(=S)Nc2ccccc2)cc1)N1CCOCC1	none
O=c1cnc2cnc(N3CCNCC3)nc2n1C1CC1	none (no result: ClpP mod, TDP1 block)
COc1ccc(-c2cc(=O)c3c(OC)c(OC)c(OC)c(OC)c3o2)cc1	DT40 TDP1 CPT 23µM, TDP1 cell noCPT 16µM
CC(=O)Nc1ccc(NC(=O)C(C)Oc2ccc(Cl)cc2Cl)cc1 (centres undefined)	none
COc1ccc(S(=O)(=O)N2c3ccccc3OCC2CC(=O)O)cc1 (centres undefined)	DT40 TDP1 CPT inconclusive, TDP1 cell noCPT 29µM (no result: TDP1 block)
Cc1ccc(C(=O)Nc2ccccc2C(=O)OCc2cc(=O)n3nc(C4CC4)sc3n2)cc1	none
O=c1c(-c2ccco2)[n+]([O-])c2ccccc2n1OCc1ccccc1F	TDP1 cell noCPT inconclusive
Fc1ccc(NC(=S)Nc2cc(Cl)ccc2Cl)cc1	DT40 TDP1 CPT 5.8µM, TDP1 cell noCPT inconclusive (no result: ClpP mod)
COc1cc(-c2nc(-c3ccc(-c4ccccc4)nc3OC)no2)cc(OC)c1OC	none (no result: ClpP mod, DT40 TDP1 CPT, TDP1 cell noCPT)
CCN(CC)c1ccc2cc(-c3nc(-c4ccc(Cl)cc4Cl)cs3)c(=O)oc2c1	none
CCc1nc2ccc(C(=O)NCCCn3ccnc3)cn2c1N(C)Cc1cc2ccccc2s1	DT40 TDP1 CPT inconclusive, TDP1 cell noCPT 16µM (no result: TDP1 block)
CCN(Cc1ccccc1)c1ccc(/C=N/NS(=O)(=O)c2ccc(C)c([N+](=O)[O-])c2)cc1	DT40 TDP1 CPT inconclusive, TDP1 cell noCPT 23µM
CC(=O)N1c2ccc(S(=O)(=O)NCCc3ccccc3)cc2CC1C (centres undefined)	DT40 TDP1 CPT inconclusive, TDP1 cell noCPT 11.6µM
CC(C)(C)OC(=O)NCCCC[C@H](NC(=O)c1[nH]cnc1C(=O)Nc1ccc(CNC(=O)OC(C)(C)C)cc1)C(=O)OC(C)(C)C	DT40 TDP1 CPT 5.8µM, TDP1 cell noCPT 4.61µM
CCOC(=O)c1[nH]cnc1C(=O)Nc1cccc(N)n1	ClpP mod 14µM, DT40 TDP1 CPT inconclusive
CN=c1scc(-c2ccc([N+](=O)[O-])cc2)n1/N=C/c1ccco1	none (no result: ClpP mod)
CC(=O)c1ccc(N2CCN(C(=S)Nc3ccc(Oc4ccccc4)cc3)CC2)cc1	DT40 TDP1 CPT inconclusive, TDP1 cell noCPT 7.3µM (no result: ClpP mod)
Cc1cccc(OCC(=O)Nc2ccc(-c3nc4cc(C)ccc4o3)c(O)c2)c1	DT40 TDP1 CPT 15µM, TDP1 cell noCPT inconclusive
COC(=O)N1CCC2CC1c1c(Cl)cccc12 (centres undefined)	none (no result: TDP1 block)
Cc1ccc2oc(-c3ccc(NC(=O)c4ccncc4)cc3O)nc2c1	none (no result: ClpP mod)
O=C(O)c1ccc(Cl)c(NCc2cccs2)c1	none
Cc1cc(OCC(=O)Nc2ccc(Br)cc2)cc2c1C(=O)CC(C)(C)O2	DT40 TDP1 CPT 29µM, TDP1 cell noCPT 23µM (no result: ClpP mod)
O=C1NC(Cc2ccccc2)c2nc3cc(F)ccc3c(=O)n2-c2ncccc21 (centres undefined)	none (no result: TDP1 block)
Cc1ccc(-c2cc3ccccc3nc2N2CCCC2)cc1	ClpP mod inconclusive, DT40 TDP1 CPT inconclusive, TDP1 block inconclusive
Cc1cccc(C2Nc3ccccc3C(=O)N2c2ccc(F)cc2)n1 (centres undefined)	ClpP mod 32µM
Cc1ccc(OCC(=O)N/N=C\c2c(C)[nH]n(-c3ccccc3)c2=O)c([N+](=O)[O-])c1	DT40 TDP1 CPT 3.7µM, TDP1 cell noCPT 4.1µM (no result: ClpP mod)
O=S(=O)(c1ccc(NC(=S)NC23CC4CC(CC(C4)C2)C3)cc1)N1CCCCC1	DT40 TDP1 CPT inconclusive, TDP1 cell noCPT 20.6µM (no result: TDP1 block)
CN(C)S(=O)(=O)c1ccc(C(=O)Nc2ccc(-n3nncc3-c3ccccc3)cc2)cc1	DT40 TDP1 CPT 20.6µM, TDP1 cell noCPT 14.6µM
